# FMDV inh: High Throughput Screening for Foot and Mouth Disease Virus Antivirals; FMDV antiviral cell-based qHTS; Potency, µM (titrated, usually from 57.9 µM), for the others: at the highest dose activity change, negative = inhibition, most hits filed as inhibitors; actives 1.2% (n = 410,000); calls by dose curve; tested in HEK293T cells; further: read-out not given here; potency means the concentration at half of the fitted maximal effect; nearly all actives have a fitted effect of over 45% in size
# HCV inhibitor: qHTS Assay for Inhibitors of Hepatitis C Virus (HCV). Huh7.5.1 HCVcc-Cre infection, luciferase reporter, 44 h. Potency, µM (top dose mostly 41.8 µM), inactives show at the highest dose activity change, negative = inhibition, most hits filed as inhibitors. actives 3.4% (n = 340,000); active means well fitted inhibition curve with a large enough effect; inconclusive means small, poorly fitted or top-dose-only effect, or another doubt; inactive means no such curve, though single readings can be large or run the other way; further: potency means the concentration at half of the fitted maximal effect
#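 1,000 cells/well; 4 h culture; + compound; + HCVcc-Cre (~0.5 moi); 44 h; luciferase substrate, RT 15 min; read 15 sec.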
# HCMV antiviral: qHTS Assay for inhibitors of the human cytomegalovirus (HCMV); actives 4.5% (n = 410,000); HFF cells, HCMV-luciferase reporter, 72 h; active compounds read low; activity change, negative = inhibition, % at 57.5 µM; in the data active means activity change below about -60%; inconclusive means no clear call, values can overlap the other calls; inactive means above about -39%
#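 Human foreskin fibroblasts infected with luciferase-reporter HCMV at MOI 1 PFU/cell, compounds at two doses. Luciferase measured 72 h post infection; normalized to buffer-only basal and Salinomycin (10uM) controls.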
# Lassa entry inh: qHTS for Inhibitors of binding or entry into cells for Lassa Virus; Lassa virus pseudotype entry inhibition, cell reporter; Potency, µM (titrated, usually from 37.9 µM), inactives show at the highest dose activity change, negative = inhibition, actives largely listed as inhibitors; actives 1.2% (n = 300,000); calls by dose curve; tested in HEK293 cells; further: potency means the concentration at half of the fitted maximal effect; nearly all actives have a fitted effect of over 50% in size
# MARV entry inh: qHTS for inhibitors of binding or entry into cells for Marburg Virus; Marburg virus pseudotyped entry inhibition, cell reporter; actives 1.8% (n = 300,000); AID 540276, 2011; Potency, µM (titrated, usually from 37.8 µM), for inactives: top-dose activity change, negative = inhibition, actives largely listed as inhibitors; calls by dose curve; tested in HEK293 cells; further: potency means the concentration at half of the fitted maximal effect
# * = called active by the depositor; u = inconclusive; x = no result given; + = active, no number; [ ] = dose if it differs, or a comment. Sampled rows, rich in hits. Any-hit rate of the full collection: about 7.9%. On the % scale 0 is the no-effect control and ±100 the full control effect.
SMILES,FMDV inh,HCV inhibitor,HCMV antiviral,Lassa entry inh,MARV entry inh
Cc1cccc(-n2c(-c3ccco3)nc3c(cnn3-c3ccc(F)cc3)c2=O)c1,0.0%,x,-65.4*,-30.6%[46.1 µM],4.4%[46.1 µM]
CCC1CCCCN1C(=O)COC(=O)c1cc(=O)[nH]c2ccccc12 (configuration not stated),29.2%,7.8%,-2.3,16.2%,u
O=C(O)c1sccc1Oc1ccc(NS(=O)(=O)c2ccccc2)cc1,-6.6%,18.5%,7.6,-2.6%[46.1 µM],3.4%[46.1 µM]
Cc1ccc(C(=O)N/N=C\c2ccc(-c3ccc(Cl)cc3)o2)cn1,-24.9%,11.2µM*,-12.0,x,x
CCOC(=O)c1c(-c2ccc(OC)cc2)oc2ccc(OC(=O)N(C)C)cc12,u,0.316µM*,-20.6,u,18.3µM*
CCc1nnc(NS(=O)(=O)c2ccc(NC(=O)c3ccccc3OC)cc2)s1,12.6%,-2.0%,+,x,x
Cc1nc2ccccc2c(=O)[nH]1,-15.9%,13.8%,87.1,-23.0%,2.5%
COc1ccc(-c2noc(CSc3nc(N)cc(=O)[nH]3)n2)cc1,-35.8%,25.1µM*,-28.4,-5.2%[46.1 µM],x
COc1ccc(-c2nc3ccccc3[nH]2)cc1,x,-23.5%,124.4,u,7.3µM*
CC[C@@H](C(=O)[C@@H](C)[C@@H](O)[C@H](C)CCc1ccc(C)c(O)c1C(=O)O)[C@H]1O[C@](CC)([C@H]2CC[C@](O)(CC)[C@H](C)O2)C[C@@H]1C,28.2µM*,1.78µM*,-99.5*,x,x
CC(C)Oc1cc(F)ccc1-c1cc(C(=O)NCc2ccccn2)[nH]n1,-23.2%,x,-76.2*,x,x
Cc1ccc(NC(=O)C2CCC(CNS(=O)(=O)c3ccc4c(c3)CCCC(=O)N4)CC2)c(C)c1 (configuration not stated),-1.3%,x,-10.8,-12.0%[46.1 µM],x
CCNc1nc(NCC)nc(N/N=C/c2ccc(Br)cc2)n1,u,11.2µM*,u,x,u
CCOC(=O)/C(=C/c1c(C)n(C)c2ccc([N+](=O)[O-])cc12)C(C)=O,12.6µM*,u,-85.4*,-13.4%,u
CS(=O)(=O)N1CCN(c2nnc(-c3ccccc3)c3ccccc23)CC1,-28.4%,-3.8%,14.9,-30.2%,u
Cc1nn(CCCC(=O)Nc2cc(C(F)(F)F)ccc2Cl)c(=O)c2c1sc1ccccc12,-22.0%,x,21.7,1.8%[46.1 µM],2.3%[46.1 µM]
Cc1nc(N/N=C/c2ccc(O)cc2O)cc(N2CCOCC2)n1,-8.8%,-17.7%,u,u,2.82µM*
Cc1cc(C)cc(OCC(=O)NCC2(N3CCOCC3)CCCCC2)c1,-22.2%,x,-15.1,-0.1%[46.1 µM],26.8%[46.1 µM]
COc1ccccc1C(=O)Nc1ccnn1C1CCN(C(=O)c2cnsn2)CC1,40.2%,15.7%,-102.6*,u,-10.8%
CCCCCNC(=O)C(=O)NCC(c1ccc2c(c1)OCO2)N1CCOCC1 (configuration not stated),-8.6%,x,10.2,-5.7%[46.1 µM],x
CCOc1ccc(OCCNC(=O)c2cc(C3CC3)nc3c2cnn3C(C)C)cc1,u,3.16µM*,-23.5,-28.2%,u
COC(=O)c1cc(NC(=O)Cc2ccc(OC)c(OC)c2)cc(C(=O)OC)c1,-2.8%,-22.5%,48.8,-10.0%,1.2%[46.1 µM]
Cc1oc(-c2ccc(Cl)cc2)nc1CN1CCCC(C(=O)NCc2ccc(Cl)cc2)C1 (configuration not stated),35.5µM*,x,6.1,9.5%[46.1 µM],9.3%[46.1 µM]
O=C(OCC(=O)N1CCCC1)c1cc([N+](=O)[O-])ccc1Cl,10µM*,-2.9%,-19.0,16.1%[46.1 µM],8.9%[46.1 µM]
COc1cc(CN2CCC(C(=O)NCC(C)(C)CN(C)C)CC2)ccc1OCc1ccccc1,14.1%,u,-93.9*,x,x
SMILES,FMDV inh,HCV inhibitor,HCMV antiviral,Lassa entry inh,MARV entry inh
Cc1ccccc1CNC(=O)C(C)n1nc(C)n2c(cc3occc32)c1=O (configuration not stated),4.4%,x,-9.2,x,3.9%[46.1 µM]
Cc1ccc(OCCCn2c(C3CC(=O)N(c4cccc(Cl)c4)C3)nc3ccccc32)c(C)c1 (configuration not stated),-9.3%,x,16.7,-2.5%[46.1 µM],u
O=S(=O)(c1ccc(Br)s1)n1cccn1,3.5%,6.8%,-35.7,23.3%,-19.1%
O=C(NCC1CCCO1)c1cc2ccccc2nc1Cl (configuration not stated),14.7%,16.1%,-69.5*,x,x
O=C(CCCCN1CCCCC1)c1ccccc1,14.5%,-14.4%,14.6,8.5%[46.1 µM],14.7%[46.1 µM]
CC1CCc2nc(N)c(C#N)c(-c3cccnc3)c2C1 (configuration not stated),u,u,-66.1*,x,x
COc1ccc(Cl)cc1-c1nc(-c2ccc(NC(=O)c3ccncc3)cc2)no1,-20.4%,u,-36.4,-17.2%,-12.1%

# Bioassay records deposited in PubChem BioAssay by National Center for Advancing Translational Sciences (NCATS).
